Shown are actives, neighbours in structure and some others; about 12% of the full set was active somewhere.
G9a inh: qHTS Assay for Inhibitors of Histone Lysine Methyltransferase G9a; G9a H3K9 monomethylation, AlphaScreen, 2 h; Potency, µM (series often up to 102 µM), inactives show at the highest dose activity, negative = inhibition, actives largely listed as inhibitors; 8.8% of 350,000 active; further: potency means the concentration at half of the fitted maximal effect; on the % scale 0 is the no-effect control and ±100 the full control effect; nearly all actives have a fitted effect of over 75% in size
Target sequence (Q96KQ7 913-1193 limits assumed): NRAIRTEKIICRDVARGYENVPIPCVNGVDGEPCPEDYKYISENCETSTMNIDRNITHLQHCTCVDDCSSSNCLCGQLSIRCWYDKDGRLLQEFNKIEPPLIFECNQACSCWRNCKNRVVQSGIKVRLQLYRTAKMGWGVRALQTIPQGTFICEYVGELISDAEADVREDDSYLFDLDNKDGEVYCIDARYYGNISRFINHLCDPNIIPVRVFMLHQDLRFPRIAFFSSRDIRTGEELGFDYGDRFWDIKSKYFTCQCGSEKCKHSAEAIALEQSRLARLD
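Chemiluminescent proximity detection of H3K9 monomethylation, read after 10 min bead incubation in the dark. Reaction: 20 nM G9a, 500 nM biotin-H3K9 peptide, 20 uM SAM cofactor, 2 h, room temperature, following 15 min enzyme-compound preincubation.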
BAZ2B inh: qHTS Assay for Inhibitors of BAZ2B. Bromodomain adjacent to zinc finger domain protein 2B (Homo sapiens), Q9UIF8. AlphaScreen BAZ2B-H3K14Ac peptide displacement. Potency, µM (series often up to 114 µM), for inactives: top-dose activity change, negative = inhibition, most hits filed as inhibitors. 4.4% of 360,000 active. AID 504333, 2011; further: potency means the concentration at half of the fitted maximal effect; on the % scale 0 is the no-effect control and ±100 the full control effect; nearly all actives have a fitted effect of over 60% in size
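In this displacement format the biotinylated H3(5-23) peptide acetylated at Lys14 serves as ligand at 50 nM, with BAZ2B at 50 nM in PBS pH 7.4 containing 0.01% Tween-20. Donor and acceptor beads are 10 ug/mL final.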
PI5P4Ka inh: qHTS for Inhibitors of phosphatidylinositol 5-phosphate 4-kinase (PI5P4K); 1.2% of 330,000 active; max response, %; Phosphatidylinositol 5-phosphate 4-kinase type-2 alpha (Homo sapiens), P48426; AID 652105, 2013; PI5P4Kalpha enzyme, ADP-Glo luminescence, 60 min; active compounds read low; active means max response of -50% or lower; inconclusive means between -30% and -50%; inactive means -30% or higher; further: value at the top dose of about 77 µM; on the % scale 0 is the no-effect control and ±100 the full control effect
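Single end-point luminescence (ADP-Glo) quantified ADP from PI5P4Kalpha turnover; ATP 5 microM final, 1 h at RT, 0.1% CHAPS and 0.28 mM EGTA in HEPES pH 7.4.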
JMJD2A Tudor inh: qHTS Assay for Inhibitors of JMJD2A-Tudor Domain; Lysine-specific demethylase 4A (Homo sapiens), O75164; AlphaScreen JMJD2A-Tudor / H3K4me3 peptide binding; Potency, µM (series often up to 114 µM), for the others: at the top dose activity change, negative = inhibition, actives largely listed as inhibitors; 4.4% of 390,000 active; AID 504339, 2011; further: potency means the concentration at half of the fitted maximal effect; on the % scale 0 is the no-effect control and ±100 the full control effect; nearly all actives have a fitted effect of over 50% in size
HP1b chromo inh: HTS for Inhibitors of HP1-beta Chromodomain Interactions with Methylated Histone Tails; 0.56% of 390,000 active; Potency, µM (series often up to 114 µM), without a hit: top-dose activity change, negative = inhibition, most hits filed as inhibitors; Chromobox protein homolog 1 (Homo sapiens), P83916; AlphaScreen HP1-beta / biotin-H3K9me3 peptide binding; further: potency means the concentration at half of the fitted maximal effect; nearly all actives have a fitted effect of over 70% in size
Target sequence (P83916 whole entry, looked up): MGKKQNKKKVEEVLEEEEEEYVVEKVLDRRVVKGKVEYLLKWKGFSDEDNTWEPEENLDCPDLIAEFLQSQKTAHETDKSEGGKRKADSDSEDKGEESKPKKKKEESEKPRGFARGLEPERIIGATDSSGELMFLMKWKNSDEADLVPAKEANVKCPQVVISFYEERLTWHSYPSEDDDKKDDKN
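HP1-beta protein (50 nM final) preincubated 30 min at room temperature with biotinylated H3(1-18)K9me3 peptide (50 nM) in PBS pH 7.4, 0.01% Tween-20, then compound added for 30 min. AlphaScreen streptavidin donor/nickel chelate acceptor beads (10 ug/mL final), 30 min dark, luminescence read.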
PLK1 PBD inh: qHTS for Inhibitors of PLK1-PDB (polo-like kinase 1 - polo-box domain): Primary Screen; Serine/threonine-protein kinase PLK1 (Homo sapiens), P53350; Plk1 PBD binding of FITC phosphopeptide, fluorescence polarization; Potency, µM, without a hit: max response, negative = inhibition, hits mostly inhibitors; 2.8% of 360,000 active; AID 720504, 2013; further: potency means the concentration at half of the fitted maximal effect; series mostly up to about 57 µM; on the % scale 0 is the no-effect control and ±100 the full control effect; nearly all actives have a fitted effect of over 65% in size
* = called active by the depositor; ! = not active in a repeat; [ ] = remark or other dose. Unless noted, the call rests on the fitted dose curve; in most records, active means well fitted curve in the direction sought with a large enough effect; inconclusive means small, poorly fitted or top-dose-only effect, or another doubt; inactive means no such curve, though single readings can be large; an effect the other way counts as inactive or inconclusive.

What do the screens show for `C=CCNCC(O)COc1ccc(C(C)=O)cc1OC` (stereo not drawn)?
BAZ2B inh: 50µM*; PI5P4Ka inh: 2; JMJD2A Tudor inh: 2µM*; HP1b chromo inh: 71µM*; PLK1 PBD inh: 5%

Results for Brc1cccc(OCCCN2CCCCCC2)c1 ?
G9a inh: 10µM*; BAZ2B inh: 50µM*; PI5P4Ka inh: 1; JMJD2A Tudor inh: 22µM*; HP1b chromo inh: inconclusive; PLK1 PBD inh: -8%

What do the screens show for `O=c1c(-c2ccccc2)nc2cnc(Nc3ccccc3)nc2n1Cc1cccs1`?
G9a inh: 27%[0.501 µM]

How did CCN1CCN(S(=O)(=O)c2cc3c(cc2Cl)NC(=O)CO3)CC1 do in these assays?
G9a inh: -19%; BAZ2B inh: -28%; PI5P4Ka inh: -16; JMJD2A Tudor inh: -18%; HP1b chromo inh: 16%; PLK1 PBD inh: -11%

How did CCN(CC)C(=O)c1sc2nc(-c3cccs3)cc(-c3cccs3)c2c1N do in these assays?
G9a inh: 32µM*; BAZ2B inh: 7%; PI5P4Ka inh: -6; JMJD2A Tudor inh: 1%; HP1b chromo inh: 90%; PLK1 PBD inh: 69%

How did O=C(CCl)NC1CCCc2ccccc21 (stereo not drawn) do in these assays?
G9a inh: 6%; BAZ2B inh: 4%; PI5P4Ka inh: inconclusive; JMJD2A Tudor inh: 50µM*; HP1b chromo inh: -11%; PLK1 PBD inh: 27µM*

How did Cc1cc(C)nc(SCC(=O)N/N=C/c2cccc([N+](=O)[O-])c2)n1 do in these assays?
G9a inh: -23%; BAZ2B inh: 5%; PI5P4Ka inh: -24; JMJD2A Tudor inh: 40µM*; HP1b chromo inh: -24%; PLK1 PBD inh: 21µM*

Results for COc1ccccc1CNC(=O)Cc1ccc(C)cc1 ?
G9a inh: 7%; BAZ2B inh: -10%; PI5P4Ka inh: 3; JMJD2A Tudor inh: -15%; HP1b chromo inh: 21%; PLK1 PBD inh: 4%

How did COC(=O)c1cccc(-n2c(CCC(=O)O)ccc2-c2cccs2)c1 do in these assays?
G9a inh: inconclusive; BAZ2B inh: 71µM*!; PI5P4Ka inh: 0; JMJD2A Tudor inh: -11%[11.4 µM]; HP1b chromo inh: 16%; PLK1 PBD inh: inconclusive

What do the screens show for `CC(C)C[C@H](NC(=O)OC(C)(C)C)c1n[nH]c(=S)n1N`?
G9a inh: 10µM*; BAZ2B inh: -18%; PI5P4Ka inh: -1; JMJD2A Tudor inh: 4%; HP1b chromo inh: 27%; PLK1 PBD inh: 2%

What do the screens show for `COC(=O)[C@]12CCCCC=C1N(Cc1ccccc1)C(=O)[C@H](CC(=O)N1CCCCC1)C2`?
PI5P4Ka inh: 7; PLK1 PBD inh: -13%

Results for COc1ccccc1/C=C/C=N/n1c(-c2ccccc2)n[nH]c1=S ?
BAZ2B inh: -3%; PI5P4Ka inh: 0; JMJD2A Tudor inh: -36%; HP1b chromo inh: 0%; PLK1 PBD inh: inconclusive

Results for CNc1nnc(Sc2ncccc2[N+](=O)[O-])s1 ?
G9a inh: inconclusive; BAZ2B inh: -4%; PI5P4Ka inh: -9; JMJD2A Tudor inh: -13%; HP1b chromo inh: -20%; PLK1 PBD inh: 15µM*

How did CCc1ccc(CNC(=O)c2cnc3sc(N4CCOCC4)nn3c2=O)cc1 do in these assays?
G9a inh: 4%[59 µM]; BAZ2B inh: 0%; JMJD2A Tudor inh: -2%; HP1b chromo inh: 31%

Results for CN1CCc2c(n(CC(O)CN3C(=O)c4ccccc4S3(=O)=O)c3ccccc23)C1=O (stereo not drawn) ?
G9a inh: -27%[59 µM]; BAZ2B inh: -5%; PI5P4Ka inh: -4; JMJD2A Tudor inh: -30%; HP1b chromo inh: 16%; PLK1 PBD inh: -2%

Results for COC(=O)c1sc(NC(=S)NC(=O)c2cc(OC)c(OC)c(OC)c2)nc1C ?
G9a inh: 71µM*; BAZ2B inh: -8%; PI5P4Ka inh: 1; JMJD2A Tudor inh: -7%; HP1b chromo inh: 9%; PLK1 PBD inh: 0%

How did COc1ccc(OC)c(/C(O)=C/C(=O)C(=O)Nc2cc(C)cc(C)c2)c1 do in these assays?
G9a inh: -11%[59 µM]; BAZ2B inh: 7%; PI5P4Ka inh: 2; JMJD2A Tudor inh: -24%; HP1b chromo inh: 36%; PLK1 PBD inh: -7%

Results for CCN1C(=O)/C(=C2\SC(=S)N(CCCOC)C2=O)c2ccccc21 ?
G9a inh: -2%[12.7 µM]; BAZ2B inh: inconclusive; PI5P4Ka inh: -2; JMJD2A Tudor inh: inconclusive; HP1b chromo inh: inconclusive; PLK1 PBD inh: -2%

Results for Cc1ccc(C)c(S(=O)(=O)N2CCCCC2CCNC(=O)C(=O)NCc2ccncc2)c1 (stereo not drawn) ?
G9a inh: -29%; BAZ2B inh: 5%; PI5P4Ka inh: 1; JMJD2A Tudor inh: -3%; HP1b chromo inh: 33%; PLK1 PBD inh: -3%

What do the screens show for `CCOC(=O)Cc1csc(NC(=O)c2sc3nc4ccc(CC)cc4cc3c2N)n1`?
G9a inh: -44%; BAZ2B inh: -2%; PI5P4Ka inh: -24; JMJD2A Tudor inh: -30%; HP1b chromo inh: 19%; PLK1 PBD inh: -8%

How did Cc1c(Cl)c(C(=O)NNC(=S)NCc2ccco2)nn1C do in these assays?
G9a inh: inconclusive; BAZ2B inh: 14%; PI5P4Ka inh: 0; JMJD2A Tudor inh: -26%; HP1b chromo inh: 23%; PLK1 PBD inh: -22%

Results for O=c1c(-c2ccc(Cl)cc2)coc2c(CN3CCOCC3)c(O)ccc12 ?
G9a inh: -14%[59 µM]; PI5P4Ka inh: -18; JMJD2A Tudor inh: 8%[11.4 µM]; HP1b chromo inh: -7%; PLK1 PBD inh: 19µM*

What do the screens show for `Cc1c(Cl)cccc1-n1nc(C)c2c(C)cc(=O)n(CC(=O)N3CCCc4ccccc43)c21`?
G9a inh: 3%[59 µM]; BAZ2B inh: -14%; JMJD2A Tudor inh: -23%; HP1b chromo inh: 15%

Results for O=C1N=c2ccc([N+](=O)[O-])cc2=C1c1sc(=O)[nH]c1O ?
G9a inh: inconclusive; BAZ2B inh: 0%; PI5P4Ka inh: -54*; JMJD2A Tudor inh: inconclusive; HP1b chromo inh: 1%; PLK1 PBD inh: 3.4µM*

How did Fc1ccccc1-c1csc(-c2cccnc2)n1 do in these assays?
G9a inh: -14%; BAZ2B inh: 88%; PI5P4Ka inh: 23; JMJD2A Tudor inh: 52%; HP1b chromo inh: 135%; PLK1 PBD inh: -1%

How did CSc1nnc(C(C)(C)C)c(=O)n1/N=C/c1ccccc1O do in these assays?
G9a inh: 25%[59 µM]; BAZ2B inh: -10%; PI5P4Ka inh: 5; JMJD2A Tudor inh: -15%[11.4 µM]; HP1b chromo inh: 8%; PLK1 PBD inh: 24µM*

High-throughput results from PubChem.
